Here are results for 56 molecules from PubChem BioAssay AID720551 (National Center for Advancing Translational Sciences (NCATS), 2013).

Out of some 340,000 compounds screened, about 1,300 (0.38%) were called active.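 Rule for the calls: active = maximum activity change below -70%; inconclusive = maximum activity change between -70% and -50%; inactive = maximum activity change above -50%.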 Shown is part of a subset that was picked to be rich in actives.
% is set by controls: 0 for no effect and ±100 for the full control effect.

Chain of Voltage-gated inwardly rectifying potassium channel KCNH2 (Homo sapiens) (Q12809 whole entry, looked up, canonical isoform): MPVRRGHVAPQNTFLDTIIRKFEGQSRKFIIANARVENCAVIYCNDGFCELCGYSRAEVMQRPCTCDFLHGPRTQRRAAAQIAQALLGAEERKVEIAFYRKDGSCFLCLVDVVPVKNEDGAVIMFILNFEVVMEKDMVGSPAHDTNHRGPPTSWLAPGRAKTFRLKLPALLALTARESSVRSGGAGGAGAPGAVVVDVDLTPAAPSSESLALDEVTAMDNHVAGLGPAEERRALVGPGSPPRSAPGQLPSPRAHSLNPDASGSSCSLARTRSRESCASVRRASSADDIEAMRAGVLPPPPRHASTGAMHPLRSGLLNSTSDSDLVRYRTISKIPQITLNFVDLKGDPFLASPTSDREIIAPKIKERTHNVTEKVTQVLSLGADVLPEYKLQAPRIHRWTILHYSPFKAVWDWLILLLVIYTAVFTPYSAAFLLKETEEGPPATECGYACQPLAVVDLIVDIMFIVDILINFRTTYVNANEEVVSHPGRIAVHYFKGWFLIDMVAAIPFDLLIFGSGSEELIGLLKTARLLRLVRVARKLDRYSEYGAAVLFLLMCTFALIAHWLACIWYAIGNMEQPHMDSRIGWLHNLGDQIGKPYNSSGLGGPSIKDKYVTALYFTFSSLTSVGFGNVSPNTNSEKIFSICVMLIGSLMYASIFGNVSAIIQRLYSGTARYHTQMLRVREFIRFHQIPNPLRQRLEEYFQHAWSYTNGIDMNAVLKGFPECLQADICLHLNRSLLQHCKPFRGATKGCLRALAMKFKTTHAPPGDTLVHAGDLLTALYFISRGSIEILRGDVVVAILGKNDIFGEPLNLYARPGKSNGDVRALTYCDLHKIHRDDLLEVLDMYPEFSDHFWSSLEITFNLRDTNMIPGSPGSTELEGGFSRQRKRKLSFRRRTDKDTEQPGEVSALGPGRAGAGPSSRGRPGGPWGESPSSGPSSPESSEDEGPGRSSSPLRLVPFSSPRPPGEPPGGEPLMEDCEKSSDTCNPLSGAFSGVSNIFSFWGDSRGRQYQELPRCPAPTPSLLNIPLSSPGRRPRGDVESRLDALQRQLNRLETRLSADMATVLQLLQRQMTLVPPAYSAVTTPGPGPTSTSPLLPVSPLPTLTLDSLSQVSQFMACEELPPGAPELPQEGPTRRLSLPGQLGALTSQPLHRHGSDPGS

This test concerns the target Voltage-gated inwardly rectifying potassium channel KCNH2 (Homo sapiens) (UniProt Q12809). The test is described as follows: qHTS for Inhibitors of KCHN2 3.1: Wildtype qHTS. The conditions noted are these: U2OS, BacMam KCNH2, thallium flux FluxOr; at 1.84 µM; active compounds read low. The text has this:
Many antipsychotic drugs that inhibit the neurotransmitter dopamine also bind to hERG1 channel which might help explain their antipsychotic activity but also produces cardiac side effects. The discovery of the novel KCNH2 3.1 isoform offers a potential new target for the development of antipsychotic drugs without cardiac side effects. This proposal will use a high throughput thallium flux assay developed for KCNH2 to screen compounds that modulate the activity of KCNH2 3.1. The wild type KCNH2 channel will also be screened in parallel to help define the selective modulators of this KCNH2 3.1 potassium channel. The resulting compounds will be validated in electrophysiology experiments. The availability of animal models will allow future testing in vivo for effects on memory and other aspects of animal physiology linked with psychosis. NIH Chemical Genomics Center [NCGC] NIH Molecular Libraries Probe Centers Network [MLPCN] MLPCN Grant: MH096539 Assay Submitter (PI): James Barrow, Johns Hopkins University, Lieber Institute for Brain Development
U2OS cells were resuspended in cell media containing 10% fetal calf serum (FCS) at a concentration of 2 million cells / mL. The solution was treated with the Wild-type virus at 2.03 x 10^8 / mL and allowed to incubate at room temperature in the dark. After 4 hours of incubation, DMEM + 10% fetal bovine serum (FBS) was added to the cell solution. Three microliter was then dispensed into a 1536 tissue culture treated black assay plates which were incubated overnight at 37 C. Two microliter of loading buffer (HBSS + HEPES + Red40 dye quencher + FluxOr dye) was added and the assay plates were incubated for 45 min at room temperature in the dark. […] A stimulation buffer was added to the plate and the second kinetic read (2 min) was obtained. The rate constant was calculated from the kinetic reads and normalized to the positive and negative DMSO controls.
Background: In qHTS, concentration-response curves come from the screen itself.
For the molecule `COc1ccc(-n2nnnc2CNC(=O)c2ccc3ccccc3c2)cc1`, the activity change is -0.166% (inactive).
The result for `Cc1c(NC(=O)COC(=O)/C=C/c2cccc(F)c2)c(=O)n(-c2ccccc2)n1C` reads 0.394% (inactive); that for `Cc1ccc(S(=O)(=O)NCCN2CCOCC2)cc1C`, -76.1% (active).
The result for `CCOC(=O)C1CCCN(Cc2nc(N)nc(Nc3ccc(C)cc3)n2)C1` (stereo unspecified) reads 27.8% (inactive); that for `Cc1ccc([C@H]2N[C@]3(CCCN(CC4CCCCC4)C3=O)[C@H]3C(=O)N(Cc4ccccc4)C(=O)[C@@H]23)cc1`, 2.25% (inactive); that for `O=C(C[C@H]1C[C@@H]2c3cc(NC(=O)C4CCC4)ccc3O[C@@H]2[C@H](CO)O1)NC1CCCCC1`, -22.6% (inactive).
Consider `COc1ccc(F)c(-c2nc(CN3CCC(c4ccccc4)CC3)c(C)o2)c1`, for which the activity change is 21% (inactive).
The result for `COc1ccc(CC(=O)Nc2c(C(N)=O)oc3ccccc23)cc1` reads 26.6% (inactive); that for `CCC(c1nnnn1Cc1ccco1)N(Cc1cc2cc(OC)ccc2[nH]c1=O)C1CCCCC1` (stereo unspecified), 0.509% (inactive); that for `O=C(COC(=O)CSc1ccccc1)Nc1ccc(F)cc1F`, -4.38% (inactive).
The result for `O=C1CN(C(=O)COC(=O)c2cnc(Cl)c(Cl)c2)c2ccccc2N1` reads 8.42% (inactive); that for `N#Cc1ccc(CN2CCN(CC(=O)Nc3ccccc3C(=O)NC3CC3)CC2)cc1`, -89.2% (active).
The result for `CC1CCC2(CC1)NC(=O)N(CC(=O)NCc1ccco1)C2=O` (stereo unspecified) reads 5.92% (inactive); that for `COc1ccc(NC(=O)N(C)C[C@@H]2OCc3cn(nn3)CCCC(=O)N([C@H](C)CO)C[C@H]2C)c(OC)c1`, 3.91% (inactive).
`COc1ccccc1C(=O)NCc1nnc(SC(C)C(=O)Nc2nccs2)n1C` (stereo unspecified): the activity change was -5.03% (inactive).
The result for `C[C@H](CO)N1C[C@H](C)[C@@H](CN(C)S(=O)(=O)c2ccc(F)cc2)OCc2cnnn2CCCC1=O` reads -1.39% (inactive); that for `Cc1cccc2sc(N(CCCN(C)C)C(=O)CCS(=O)(=O)c3ccccc3)nc12`, 3.42% (inactive); that for `Cc1c(C=O)c2ccccn2c1C(=O)c1ccncc1`, -70.5% (active).
The result for `COc1ccc2oc(C(=O)NCc3ccco3)c(C)c2c1` reads 26.9% (inactive).
The result for `CCCCN1C(=O)C(CC(=O)NCc2cccs2)CC(C(=O)N2CCOCC2)=C1C` (stereo unspecified) reads -2.88% (inactive); that for `Cc1ccc2sc(N(CCN(C)C)C(=O)/C=C/c3cccs3)nc2c1C`, -101% (active).
As to `Cc1ccc(C(=O)N/C(=C/c2ccc(-c3cccc([N+](=O)[O-])c3)o2)C(=O)NCCCN(C)C)cc1`, the activity change was -0.553% (inactive).
The result for `COc1cccc(CC2(CO)CCCN(Cc3nc(-c4cccs4)oc3C)C2)c1` (stereo unspecified) reads -11.7% (inactive); that for `O=c1[nH]nc(Cc2ccccn2)c2ccccc12`, -160% (active).
The result for `COc1ccc(C(=O)Nc2sc(C)c(C)c2CN2CCOCC2)cc1` reads -3.94% (inactive); that for `O=Nc1c(O)cc(O)c2ccccc12`, -0.133% (inactive).
The result for `CC(NC(=O)c1ccco1)C(=O)Nc1nc(-c2ccccn2)cs1` (stereo unspecified) reads -212% (active).
Consider `O=S(=O)([N-]c1nc2ccccc2nc1-[n+]1ccc(Cc2ccccc2)cc1)c1ccc(Br)s1`, for which the activity change was 8.23% (inactive).
The result for `CCCc1c(C)nc2scc(-c3ccc(Cl)cc3)n2c1=O` reads -21.6% (inactive); that for `Cc1ccc(-c2ccc(CN3C(C(C)C)C(=O)N(Cc4cn(CCC5OCCO5)nn4)CCS3(=O)=O)cc2)cc1` (stereo unspecified), -23.7% (inactive).
The result for `O=C(COC(=O)c1ccc(F)cc1)Nc1ccc2c(c1)OCO2` reads -0.371% (inactive); that for `NC1=CC(=O)C(=O)c2cccnc21`, -14.1% (inactive).
With `O=C(Oc1ccc(-c2nc(-c3ccccn3)no2)cc1)c1ccccc1`, the activity change is -11.6% (inactive).
The result for `C[C@H]1CCC(=O)N([C@H](CSc2ccccc2)Cc2ccccc2)CC1` reads 9.67% (inactive); that for `CCOC(=O)c1ccccc1OC(=O)Oc1ccccc1C(=O)OCC`, -141% (active); that for `COc1ccc(OC)c(C(=O)NC2CCCc3c2cnn3-c2cc(C)cc(C)c2)c1` (stereo unspecified), -0.114% (inactive).
The result for `O=C1c2ccccc2C(O)N1Cc1ccccc1Cl` (stereo unspecified) reads 23.3% (inactive).
The result for `Cc1ccc(S(=O)(=O)N2C[C@]3(O)C[C@@H]4C(=O)N(c5ccccc5)C(=O)[C@@H]4C[C@]3(OC(=O)NC3CC3)C2)cc1` reads -7.72% (inactive); that for `C[C@@H]1CN([C@@H](C)CO)C(=O)CCCn2nncc2CO[C@H]1CN(C)C(=O)Nc1ccc(C(F)(F)F)cc1`, -21.9% (inactive); that for `COc1cccc(NC(=O)N2CCC(NC(=O)C(Cc3cccc(C)c3)NC(C)=O)CC2)c1` (stereo unspecified), -205% (active).
For the molecule `CCCNC(=O)c1ccc(N2CCC3(CC2)CC(c2ccc(Cl)cc2)=NO3)c([N+](=O)[O-])c1`, the activity change is -85.9% (active).
`CCOC(=O)c1ccc2c(c1)nc(C)n2CC`: the activity change was 12.4% (inactive).
Regarding `O=C(NCc1ccco1)c1sc2cccc(F)c2c1Cl`, the activity change was -25.2% (inactive).
Take `O=C(OCC(=O)N1CCCCCC1)c1cccc(Cl)c1Cl`: the activity change was 0.263% (inactive).
The result for `COc1cc(C(=O)N2CCN(C/C=C/c3ccccc3)CC2)cc(OC)c1C` reads -0.254% (inactive).
The result for `COCCNC(=O)c1ccc(N2CCC3(CC2)OCCO3)c([N+](=O)[O-])c1` reads -4.71% (inactive); that for `COc1cccc(NC(=O)CN2CCN(CC(=O)Nc3ccccc3Cl)CC2)c1`, 19.7% (inactive).
The result for `CC(C)NC(=O)Nc1ccc2c(c1)C(=O)N([C@H](C)CO)C[C@H](C)[C@@H](CN(C)Cc1ccc(C(F)(F)F)cc1)OCCCC[C@@H](C)O2` reads -10.8% (inactive); that for `CCc1cc(C(=O)c2ccc(OC)cc2)c(NC(=O)CN2CCN(C)CC2)s1`, -79.3% (active); that for `COc1ccccc1NC(=O)CCN1CCN(c2ccc(Cl)cc2)CC1`, 0.203% (inactive).
As for `Cc1noc(C)c1COc1cccc(C(=O)Nc2cccnc2)c1`, the activity change is 7.71% (inactive).
The result for `COc1ccc(NC(=O)CSc2nnnn2-c2cccc(OC)c2)cc1` reads 52.5% (inactive); that for `O=C(Nc1cccn(Cc2ccccc2Cl)c1=O)NC1CCCCC1`, -11.4% (inactive); that for `O=C(CSc1nnc(-c2cnccn2)n1Cc1ccco1)c1ccc(Cl)c(Cl)c1`, -187% (active).
The result for `CSc1ncc(C(=O)NCCCc2ccccc2)c(C)n1` reads 11.2% (inactive).
The result for `CCn1c(C)nc2c1C(=O)c1ccccc1C2=O` reads -229% (active).
